Compounds with a hit are over-represented: about 11% of the library has one in this group of screens.
Pf growth 48h: P. falciparum growth inhibition at 48 hours (one generation). AID 504832. P. falciparum luciferase growth in erythrocytes, 48 h. Potency, µM (titrated, usually from 28.7 µM), most hits filed as inhibitors. 310,000 tested, 5.9% active
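A one-generation exposure of luciferase-tagged malaria parasites in RPMI 1640/Albumax erythrocyte culture, 37 C and 5% CO2. Inhibition is inferred from decreased luminescence after adding detection reagent.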
NS1 inh: blocks influenza NS1 protein function; Potency, µM (titrated, usually from 46.1 µM); AID 2326; 270,000 tested, 0.4% active; calls by dose curve; further: actives are rising curves; nearly all actives have a fitted effect of over 50% in size
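In this qHTS, NS1 from influenza A is expressed in budding yeast, where it slows growth. Cells are switched from glucose to 2% galactose medium (pH 6.0, -URA), treated with compound, and growth recovery is read at OD600.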
HCV inh: HCV inhibition; Huh7.5.1 HCVcc-Cre infection, luciferase reporter, 44 h; Potency, µM (series often up to 41.8 µM), most hits filed as inhibitors; 340,000 tested, 3.4% active
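A cell-based infection assay in which seeded cells (1,000 per well) receive test compound after 4 h, are inoculated with HCVcc-Cre at approximately 0.5 moi, and are incubated 44 h before luminescence detection.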
Vaccinia Venus: vaccinia inhibition (Venus reporter); AID 720580; Vaccinia virus Venus reporter expression, fluorescence; Potency, µM (top dose mostly 36.5 µM), most hits filed as inhibitors; 330,000 tested, 0.46% active; calls by dose curve; tested in A549 cells; further: nearly all actives have a fitted effect of over 30% in size
Vaccinia mCherry: inhibitors of vaccinia virus infection (mCherry reporter signal); Vaccinia virus mCherry reporter infection, fluorescence; Potency, µM (doses to about 36.5 µM), hits mostly inhibitors; 310,000 tested, 0.63% active; calls by dose curve; tested in A549 cells; further: nearly all actives have a fitted effect of over 35% in size
Pf growth 96h: inhibits malaria parasite growth, 96 h. P. falciparum luciferase reporter growth, 96 h. Potency, µM (highest dose often 28.7 µM), usual class: inhibitors. 320,000 tested, 6.9% active. AID 504834
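Plates of compound plus infected erythrocytes (2% hematocrit, 0.05% parasitemia final) incubate 96 hours, 37 C, 5% CO2. Detection reagent added; reduced luminescence from the parasites' luciferase reporter flags inhibition.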
Each line names hits and unclear results; the compound was inactive in the other large screens. Unless noted, the call rests on the fitted dose curve; in most records, active means well fitted inhibition curve with a large enough effect; inconclusive means small, poorly fitted or top-dose-only effect, or another doubt; inactive means no such curve, though single readings can be large or run the other way.

CCCN(CCC)CCN1C(=O)C2C(C(=O)Nc3cccc(SC)c3)C3C=CC2(O3)C1C(=O)NC1CCCCC1 (configuration not stated)	Pf growth 48h 3.7µM
OC(C1=CC(=Cc2ccncc2)c2ccccc21)c1ccncc1 (configuration not stated)	HCV inh 11µM (no result: Pf growth 48h, NS1 inh, Pf growth 96h)
CC(C)Cn1c(-c2csc3c2CCCC3)n[nH]c1=S	Pf growth 48h 11.7µM, Pf growth 96h inconclusive
C=CCc1ccccc1OCC(O)CN1CCN(CCN2C(=O)c3cccc4cccc(c34)C2=O)CC1 (configuration not stated)	Pf growth 48h inconclusive, HCV inh 14µM, Vaccinia Venus inconclusive, Vaccinia mCherry inconclusive
CC(=O)NC(C)(c1ccccc1)c1nc(-c2ccncc2)cs1 (configuration not stated)	none (no result: Pf growth 48h, NS1 inh, HCV inh, Pf growth 96h)
C=CCn1c(SCc2ccc(C(=O)Nc3nccs3)cc2)nnc1-c1ccc(C)c(Cl)c1	Pf growth 48h inconclusive, HCV inh 8.91µM, Vaccinia Venus inconclusive, Vaccinia mCherry inconclusive
COc1ccc2c(c1)c(C(=O)CN(C)C)c(C)n2C	none (no result: Pf growth 48h, NS1 inh, HCV inh, Pf growth 96h)
CCCCN(C)c1nc(-c2ccco2)c2c(c1C#N)CC(C)(C)OC2	Pf growth 96h 2.9µM (no result: Pf growth 48h)
CN(C)c1ccc(/C=c2\sc3n(c2=O)CCCN=3)cc1	HCV inh inconclusive
O=S(=O)(Nc1cc(Cl)ccc1-n1cncn1)c1cc(Br)ccc1Br	Pf growth 48h inconclusive, HCV inh inconclusive (no result: NS1 inh, Vaccinia Venus, Vaccinia mCherry)
C=CCN(CC=C)C(=S)NC(=O)c1ccc(-c2ccccc2)cc1	HCV inh inconclusive, Pf growth 96h 7.4µM (no result: Pf growth 48h)
COc1ccc(N=C2O/C(=C/c3sc(=S)n(CC4CCCO4)c3O)N=C2C#N)cc1 (configuration not stated)	Pf growth 48h inconclusive, Pf growth 96h 15µM
CC[C@@H](C)[C@@H](C(=O)N1CCN(C(=O)OC(C)(C)C)CC1)n1cc(CCCN=C(NC(=O)OC(C)(C)C)NC(=O)OC(C)(C)C)nn1	Pf growth 48h inconclusive, Vaccinia Venus inconclusive, Pf growth 96h inconclusive
COc1cccc2c1C(=O)c1c(O)c3c(c(O)c1C2=O)CC(O)(C(C)=O)CC3OC1CC(N(C)C)C(O)C(C)O1 (configuration not stated)	HCV inh 0.562µM (no result: Pf growth 48h, NS1 inh, Pf growth 96h)
O=C1/C(=C/c2cccs2)CCC/C1=C\c1cccs1	none
COC(=O)C1=C(C)N(Cc2ccccc2)C(=NCC2CC2)N[C@H]1c1ccc(Br)cc1	Pf growth 48h inconclusive, Pf growth 96h inconclusive (no result: HCV inh, Vaccinia Venus, Vaccinia mCherry)
CN1CCN(c2ccccc2NC(=O)c2ccc(N3CCCCC3)c([N+](=O)[O-])c2)CC1	Pf growth 48h 13µM, HCV inh inconclusive, Pf growth 96h inconclusive (no result: Vaccinia Venus, Vaccinia mCherry)
CN(C)CCNC(=O)c1onc(CSc2ccc(F)c(F)c2)c1C(=O)NCCN(C)C	Pf growth 48h 8.3µM, HCV inh 13µM, Pf growth 96h 6.6µM
CC(=O)Nc1ccc(S(=O)(=O)N2CCN(c3cccc(C)c3C)CC2)cc1	HCV inh inconclusive, Vaccinia Venus inconclusive, Vaccinia mCherry inconclusive, Pf growth 96h inconclusive (no result: Pf growth 48h)
Cn1cccc1/C=C1\CCC/C(=C\c2cccn2C)C1=O	HCV inh 13µM (no result: Pf growth 48h, Vaccinia Venus, Vaccinia mCherry)
CCOC(=O)CC(NC(=O)c1cccc2c1C(=O)N(Cc1cccnc1)C2)c1ccc(OC(C)C)cc1 (configuration not stated)	Pf growth 48h 9.3µM, Pf growth 96h inconclusive (no result: NS1 inh)
S=c1sc2c(N3CCOCC3)ncnc2n1-c1ccccc1	Pf growth 96h 15µM (no result: Pf growth 48h)
COc1ccc2nc(C)cc(N/N=C/c3ccc(F)cc3)c2c1	Pf growth 48h inconclusive, HCV inh inconclusive, Vaccinia Venus 10µM, Vaccinia mCherry inconclusive
CC[C@@]1(O)C(=O)OCc2c1cc1n(c2=O)Cc2cc3cc(O)ccc3nc2-1	Vaccinia Venus inconclusive (no result: Pf growth 48h, NS1 inh, HCV inh, Pf growth 96h)
c1ccc(COc2ccc(OCCn3cncn3)cc2)cc1	none (no result: Pf growth 96h)
COCCn1c(SC(C)C(=O)NCC2CCCO2)nc2sc3c(c2c1=O)CCC3 (configuration not stated)	Pf growth 48h inconclusive, Pf growth 96h 8.3µM (no result: NS1 inh)
O=C(Oc1coc(CSc2nnc(NC(=O)C3CC3)s2)cc1=O)c1c(F)cccc1F	Vaccinia mCherry inconclusive, Pf growth 96h inconclusive (no result: NS1 inh)
O=C(CCl)Nc1ccc(S(=O)(=O)NC2=NCCCCC2)cc1	HCV inh inconclusive, Vaccinia Venus inconclusive, Vaccinia mCherry 14µM (no result: Pf growth 48h, NS1 inh, Pf growth 96h)
O=C(NNC(=O)c1cccnc1SCc1cccc([N+](=O)[O-])c1)c1ccccn1	Pf growth 48h 5.2µM, HCV inh inconclusive, Vaccinia Venus inconclusive, Vaccinia mCherry 4µM
CCOC(=O)c1c(C)[nH]c(C(=O)CSc2nnnn2-c2ccc(C)cc2)c1C	none (no result: Vaccinia Venus, Vaccinia mCherry)
O=C1N(Cc2cccc(Cl)c2)C[C@@H]2C[C@@H](c3cccc4ncccc34)N3CCC[C@@]123	Pf growth 48h 1.7µM, HCV inh 11µM
CC(=O)N1c2ccc(S(=O)(=O)NCC3CCC(C(=O)Nc4ccc(C)cn4)CC3)cc2CC1C (configuration not stated)	Pf growth 48h inconclusive, HCV inh inconclusive, Pf growth 96h inconclusive
O=C(CC1S/C(=N/N=C/c2cccs2)NC1=O)Nc1ccc(Cl)c(Cl)c1 (configuration not stated)	Pf growth 96h inconclusive
CCOC(=O)c1cc2c(=O)n3cccc(C)c3nc2n(Cc2ccco2)c1=NC(=O)c1ccccc1	Pf growth 48h inconclusive, HCV inh inconclusive, Pf growth 96h 12µM
COCCN(C(=O)c1ccc(NC2CC2)c([N+](=O)[O-])c1)c1c(N)n(CC(C)C)c(=O)[nH]c1=O	Pf growth 48h inconclusive, Pf growth 96h inconclusive (no result: NS1 inh, Vaccinia Venus, Vaccinia mCherry)
CCCCCCSc1ccc([C@@H]2[C@@H]3C(=O)N(CC)C(=O)[C@@H]3[C@]3(C(=O)OC)CCCCN23)cc1	none (no result: Pf growth 48h, NS1 inh, Pf growth 96h)
COc1cccc(CN2CCN(Cc3ccc(O)c(OC)c3)CC2CCO)c1 (configuration not stated)	none
C=CCn1c(=N)c(C(=O)NCCCOC)cc2c(=O)n3cc(C)ccc3nc21	Pf growth 96h 7.4µM
CCn1c(=O)c2cc(C(=O)NCCN(C)C)sc2c2ccccc21	HCV inh 10µM, Vaccinia Venus inconclusive
O=C(Cc1ccccc1F)Nc1nc2ccccc2[nH]1	none
N#Cc1cc(Sc2ccccn2)c(Sc2ccccn2)cc1C#N	none (no result: Vaccinia Venus, Vaccinia mCherry)
CC(=O)c1c(C)[nH]c(C(=O)OCc2ccc(F)cc2Cl)c1C	HCV inh inconclusive, Pf growth 96h inconclusive (no result: NS1 inh)
O=C(COC(=O)C1(c2ccccc2)CC1)N1CCN(c2ccc(F)cc2)CC1	HCV inh inconclusive, Pf growth 96h 10µM
COc1cc2cc(CN(Cc3ccc4c(c3)OCO4)C(=O)c3ccco3)c(=O)[nH]c2cc1OC	none (no result: Pf growth 48h, NS1 inh, Vaccinia Venus, Vaccinia mCherry, Pf growth 96h)
COc1ccc(C(C)NC(=O)C2CCCC2)cc1OC (configuration not stated)	Pf growth 48h inconclusive
Nc1nc2n(n1)C1(CCCCC1)C1=C(CCCC1)N2	NS1 inh inconclusive, Pf growth 96h 10.4µM (no result: HCV inh, Vaccinia Venus, Vaccinia mCherry)
CC(NS(=O)(=O)OCC(Cl)(Cl)Cl)c1ccc(C(C)(C)C)cc1 (configuration not stated)	HCV inh inconclusive, Vaccinia Venus 20µM, Vaccinia mCherry 11.2µM, Pf growth 96h inconclusive

Screening data deposited in PubChem by National Center for Advancing Translational Sciences (NCATS).
